# In PubChem BioAssay AID2796 (The Scripps Research Institute Molecular Screening Center, 2010):
# Screen size: about 320,000 compounds; about 8,000 (2.5%) were called active. For the sample, actives were picked, then their nearest neighbours and some compounds at random. Unmarked numbers belong to inactive results. Cut-off read from the data, not from the text of the source: active = activation above about 47%; inactive = the rest.
# Target: Aryl hydrocarbon receptor (Homo sapiens) (UniProt P35869)
# Assay: AHR activators, primary screen, cell-based, luminescence, luciferase reporter, human (AID 2796);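 note: 0% = vehicle wells and 100% = reference agonist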
# Conditions: AHR-responsive luciferase reporter cells, at 5 µM, stronger effect = higher value
# Sequence of Aryl hydrocarbon receptor (Homo sapiens) (P35869 whole entry, looked up): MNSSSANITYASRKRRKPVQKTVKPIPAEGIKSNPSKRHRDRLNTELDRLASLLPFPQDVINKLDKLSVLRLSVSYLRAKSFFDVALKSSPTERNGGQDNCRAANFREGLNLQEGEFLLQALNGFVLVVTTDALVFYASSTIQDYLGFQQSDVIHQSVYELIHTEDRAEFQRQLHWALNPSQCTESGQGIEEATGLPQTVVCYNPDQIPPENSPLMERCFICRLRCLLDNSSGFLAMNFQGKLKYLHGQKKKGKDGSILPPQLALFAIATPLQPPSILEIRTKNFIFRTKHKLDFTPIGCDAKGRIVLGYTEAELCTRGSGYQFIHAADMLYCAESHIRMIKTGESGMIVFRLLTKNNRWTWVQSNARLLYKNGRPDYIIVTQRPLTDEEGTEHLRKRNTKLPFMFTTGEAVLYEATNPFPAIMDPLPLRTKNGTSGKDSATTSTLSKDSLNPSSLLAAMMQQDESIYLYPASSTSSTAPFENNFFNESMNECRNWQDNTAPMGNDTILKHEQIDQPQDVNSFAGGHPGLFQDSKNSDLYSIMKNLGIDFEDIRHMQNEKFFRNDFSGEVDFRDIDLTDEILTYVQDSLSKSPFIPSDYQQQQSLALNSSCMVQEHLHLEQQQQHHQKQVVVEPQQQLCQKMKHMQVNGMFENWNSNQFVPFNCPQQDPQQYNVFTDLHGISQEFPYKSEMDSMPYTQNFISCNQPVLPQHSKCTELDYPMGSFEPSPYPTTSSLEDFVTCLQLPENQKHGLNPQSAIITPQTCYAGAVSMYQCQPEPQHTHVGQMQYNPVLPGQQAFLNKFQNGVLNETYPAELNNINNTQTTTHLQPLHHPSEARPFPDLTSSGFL
row,SMILES,activation
1,c1ccc2c(CNn3cnnc3)cccc2c1,0.98%
2,Cc1nn(Cc2ccc(Cl)cc2)c(Cl)c1/C=N/NC(=O)c1cccnc1,96.6% (active)
3,O=C(Nc1nnc(-c2ccccc2)o1)c1cc(-c2cccs2)nc2ccccc12,5.25%
4,CCCCC/C=C/C1=CC(=O)C[C@H](c2ccc(Cl)cc2)C1,0.78%
5,O=C(CNC(=O)c1ccc2ccccc2c1)Nc1ncccc1O,10.7%
6,Cc1cccc(NC(=O)N(Cc2cc3cc(C)cc(C)c3[nH]c2=O)CC2COCCO2)c1 (configuration not stated),59.6% (active)
7,COc1ccccc1CCNC(=O)CSc1nnc2ccc(-c3cccnc3)nn12,16.4%
8,Cc1ccc(NS(=O)(=O)c2ccc(N/N=C/c3ccccc3OCC(=O)O)c([N+](=O)[O-])c2)c(C)c1,2.69%
9,OC(COc1ccc(CN2CCSCC2)cc1)CN1CCCCC1 (configuration not stated),-1.38%
10,COCCN(C(=O)CCC(=O)Nc1nccs1)C(C(=O)NC(C)(C)C)c1ccc(Cl)cc1 (configuration not stated),0.14%
11,Cc1c(C(=O)Nc2ccccn2)oc2ccc(Br)cc12,49.7% (active)
12,COc1ccc2nc(Nc3nc(-c4ccncc4)cs3)sc2c1,107% (active)
13,CCOCCn1c(-c2ccccc2)nc2ccccc21,-0.77%
14,Cc1cccc(N(C(=O)Cn2nnc(-c3ccc(C)o3)n2)C(C(=O)NC2CCCC2)c2ccncc2)c1 (configuration not stated),-1.02%
15,CCOC(=O)C1CCN(S(=O)(=O)c2ccc3c(c2)N(C)C(=O)CC(=O)N3C)CC1,-0.75%
16,O=C(c1ccc(Cl)c([N+](=O)[O-])c1)N1CCN(c2ccccc2)CC1,2.09%
17,C[C@H](CO)N1C[C@H](C)[C@H](CN(C)C(=O)Nc2ccc(C(F)(F)F)cc2)Oc2c(NC(=O)c3ccncc3)cccc2C1=O,5.42%
18,CC1CCCCC12NC(=O)N(CC(=O)N1CCN(c3ccccc3)CC1)C2=O (configuration not stated),0.1%
19,Cc1ccc(C(=O)OC2=CC(=O)CC(C)(C)C2)cc1,3.37%
20,N#Cc1ccccc1NC(=O)c1ccc2c(c1)OCO2,32.1%
21,CC(C)CNC(=O)COC(=O)c1ccccc1OCC(=O)Nc1ccc(Br)cc1,-3.8%
22,CCn1c(CN2C(=O)CSc3ccccc32)n[nH]c1=S,1.51%
23,O=C(CN(C(=O)CNC(=O)c1cccs1)c1cccc(F)c1)NC1CCCCC1,1.69%
24,C/C(=N\NC(=S)NCc1ccccc1)C1CCCCC1,3.74%
25,O=c1[nH]c(-c2cccs2)nc2ccccc12,71.2% (active)

row,SMILES,activation
1,COc1cc(OC)c(C(=O)Nc2ccc(N(C)C)cc2)cc1OC,-7.49%
2,COc1cccc(N2C(=O)CN(Cc3ccccc3)C2=S)c1,1.66%
3,O=C(c1ccncc1)N1CCN(c2ccc3ccccc3n2)CC1,-0.88%
4,Cc1ccc2nc(-c3ccc(NC(=O)c4cccnc4)cc3)oc2c1,-9.23%
5,COc1cccc(/C=C/c2ccc3ccccc3n2)c1OC(C)=O,8.53%
6,CN(C(=O)COC(=O)Cn1cnc2c1c(=O)n(C)c(=O)n2C)C1(C#N)CCCCC1,-0.97%
7,CC(C)(C)Oc1ccccc1Nc1nc(NCCO)nc(N2CCCC2)n1,53.9% (active)
8,COc1ccccc1-c1nnc(SCC(=O)Nc2ccccc2)o1,75.5% (active)
9,O=S(=O)(O)c1nc2ccccc2n1Cc1ccc(Cl)cc1Cl,3.2%
10,COc1ccc2c(Cl)c(C(=O)NCc3ccco3)sc2c1,-3%
11,CCn1c2ccccc2c2cc(NC(=O)CNC)ccc21,44.7%
12,O=C(Nc1cccc([N+](=O)[O-])c1)c1ccc2c(c1)OCO2,14.3%
13,O=C(NNC(=S)Nc1ccc(Br)cc1Cl)c1ccco1,2.47%
14,COc1cc(OC)cc(-c2sc3ccc(OC)cc3c2-c2ccc3cc[nH]c3c2)c1,13%
15,Cc1occc1C(=O)Nc1cccc(S(=O)(=O)N2CCOCC2)c1,3.12%
16,Cc1nc2c(ncn2-c2ccccc2)c(=O)n1NC(=O)CN1CCCC1,0.17%
17,COc1ccc(C(=O)O)cc1S(=O)(=O)NC1CCN(Cc2ccccc2)CC1,-0.69%
18,COc1ccccc1-c1sc2ccccc2c1-c1ccc(C(C)=O)cc1,42.1%
19,Clc1ccc(-c2cc(C3CCNCC3)[nH]n2)c(Cl)c1,-7.18%
20,N#CCCCn1c(O)c(N=NC(=O)C(O)c2ccccc2)c2ccccc21 (configuration not stated),6.74%
21,COc1cccc(NC(=O)NCCN2CCCCC2)c1,2.06%
22,COC(=O)c1ccc([C@@H](O)[C@H](C)C(=O)CC(=O)OC(C)(C)C)cc1,1.52%
23,CCOC(=O)Cc1ncccc1C(=O)Nc1ccc(OC)cc1,2.4%
24,COc1cc(OC)cc(C(=O)NCCCn2ccnc2)c1,32.8%
25,OCCNc1nc(Nc2ccc(Cl)c(Cl)c2)nc2ccccc12,124% (active)

row,SMILES,activation
1,COc1ccc(/C=N/Nc2cc(N3CCOCC3)nc(C)n2)c(OC)c1,69.5% (active)
2,COc1ccccc1-c1cc(C(=O)N2CCCCC2)no1,32.7%
3,Cc1ccc(-n2nc(C)c(/C=N/NC(=O)c3cccs3)c2Cl)cc1,11.5%
4,COc1cccc(NC(=O)Nc2nnc(N3CCCCC3C)s2)c1 (configuration not stated),62.3% (active)
5,CC(C)(C)OC(=O)C[C@@H]1C/C=C\C[C@@H](CC(=O)N(CCO)Cc2ccccc2)C(=O)N[C@H](Cc2ccccc2)COC1=O,2.29%
6,O=C(CN1C(=O)NC(Cc2c[nH]c3ccccc23)C1=O)Nc1ccccc1C(F)(F)F (configuration not stated),-0.64%
7,COc1ccc(CC(=O)OC(C)C(=O)Nc2ccc(S(N)(=O)=O)cc2)cc1 (configuration not stated),0.17%
8,Cc1ccc2c(CC(=O)NCc3cccs3)coc2c1,8.24%
9,Nc1ccc(S(=O)(=O)Nc2nccc(/C=C/c3ccc(Br)s3)n2)cc1,-1.58%
10,O=C(O)c1cc(S(=O)(=O)NC2CCCc3ccccc32)ccc1O (configuration not stated),-0.8%
11,CC(Sc1nc(-c2ccccc2)cc(C(F)(F)F)n1)C(=O)Nc1ccc2c(c1)OCO2 (configuration not stated),5.04%
12,O=C(CCC(=O)N/N=C/c1ccc(Br)o1)N/N=C/c1ccc(Br)o1,4.48%
13,S=C(NCCc1ccccc1)Nc1ccccc1,1.89%
14,Cc1noc(C)c1S(=O)(=O)N(C)C[C@H]1Oc2ccc(NC(=O)C3CCCCC3)cc2C(=O)N([C@H](C)CO)C[C@@H]1C,-1.72%
15,Cc1ccc(-c2nc3ccccc3[nH]2)cc1N,47.4% (active)
16,Brc1ccc(-c2csc(N/N=C/c3ccc4c(c3)OCO4)n2)cc1,58% (active)
17,C/C(=N\NC(=S)Nc1ccc(C)cc1)c1cc2ccccc2o1,70.2% (active)
18,COc1ccc(Cl)cc1NC(=O)CN(C)C(=O)c1cc2ccccc2cc1OC,19.4%
19,CCOC(=O)CCc1c(C)c(C#N)c2[nH]c3ccccc3n2c1=O,4.77%
20,COCCCn1c(SCc2cccc(OC)c2)nc2cc(OC)c(OC)cc2c1=N,11.1%
21,O=C(CC12CC3CC(CC(C3)C1)C2)Nc1ccc2c(c1)COC2=O,0.6%
22,Cc1ccc(-c2noc(CNC(=O)c3ccoc3C)n2)cc1,6.22%
23,CC(C)NS(=O)(=O)c1ccc(NC(=O)c2cccnc2)cc1,0.76%
24,CCc1nc(C)cn1S(=O)(=O)c1cc([N+](=O)[O-])ccc1Cl,-0.55%
25,Cc1ccc(C(=O)Nc2ccccc2-c2ccccc2)cc1S(=O)(=O)Nc1ccccc1,2.25%

row,SMILES,activation
1,CS(=O)(=O)c1ccc2nc(NC(=O)c3ccc(Cl)nc3)sc2c1,-5.2%
2,COc1ccc(Nc2nnc(C)c3ccccc23)cc1,102% (active)
3,CCNC(=O)NC(=O)C(C)OC(=O)C1CCN(S(=O)(=O)c2ccccc2F)CC1 (configuration not stated),-0.8%
4,O=C(Nc1ccc(NC(=O)c2ccco2)c(Cl)c1)c1cccc([N+](=O)[O-])c1,2.52%
5,CC(=O)NC(=S)Nc1ccc(NC(=O)c2cccnc2)cc1,0.34%
6,COc1ccc(-c2cc(C(=O)Nc3ccccc3O)c3ccccc3n2)cc1,-7.68%
7,Cc1cc(N2CCOCC2)nc(-c2ccc(Br)cc2)n1,86.8% (active)
8,CCC(=O)NC(=S)Nc1ccc(NC(=O)c2ccco2)c(Cl)c1,84.6% (active)
9,COc1ccc(-c2csc(NC(=O)COC(=O)c3ccc(Br)o3)n2)cc1,15.7%
10,CCn1c(CSc2nncn2-c2ccc(OC)cc2)nc2cc(S(=O)(=O)N(C)C)ccc21,-0.25%
11,COc1cc(NC(=O)C2CCN(c3cnccn3)CC2)cc(OC)c1,5.78%
12,COc1ccc(Cl)cc1NC(=O)CN(C)C(=O)CCCc1c[nH]c2ccccc12,51.8% (active)
13,CSc1ccccc1-c1nnc(-c2ccc(Cl)cc2)o1,52.9% (active)
14,CC(NC(=O)COc1ccc(-c2ccccc2)cc1)C1CCCO1 (configuration not stated),19.8%
15,Oc1[nH]c2ccc(Br)cc2c1N=Nc1nn[nH]n1,16.2%
16,Cc1ccc(S(=O)(=O)CCC(=O)OCC(=O)NCCc2ccc(S(N)(=O)=O)cc2)cc1,-0.33%
17,Cc1cc(=O)oc2c1c(C)nn2-c1ccc(Cl)cc1,58% (active)
18,O=C(CCc1c[nH]c2ccccc12)NCCOc1ccccc1,2.6%
19,COc1ccc(C)cc1Nc1nc(C)nc2c1oc1ccccc12,13.4%
20,CCOC(=O)N1CCC(NC(=O)CCc2cn(C)c3ccccc23)CC1,-3.32%
21,CCN(CC)c1ccc2cc(C(N)=O)/c(=N\NC(=O)c3ccncc3)oc2c1,78% (active)
22,CC(C)N(C(=O)CSc1nnc(NC2CC2)s1)c1ccccc1,7.53%
